The values below come from the supplement of paper PMC8975748.

Where a name gives a salt, the structure may show the parent alone.

This experiment deals with Saccharomyces cerevisiae BY4741 SeMeCo community. Briefly: z-score of subpopulation abundance vs DMSO median, subpopulation auxotrophic for HUM; higher = larger share of this subpopulation than in DMSO controls. The following applies: 10 µM; 24 h; SM minimal medium; subpopulation (auxotrophy): HUM. How it is done:
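Fluorescent four-plasmid SeMeCo (self-establishing metabolically cooperating S. cerevisiae BY4741 community; plasmids pH-mRuby2, pL-mWasabi, pU-eCFP, pM-TagRFP657) was grown 24 h in minimal SM medium with each Selleck FDA-approved drug at 10 µM in 384-well plates. Cells were fixed and imaged by high-content confocal microscopy. For each auxotrophic subpopulation (and the prototroph), a z-score gives the deviation from the DMSO vehicle-control population median.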
Regarding `N[C@H]1CONC1=O` [L-Cycloserine], the “z-score of subpopulation abundance” value amounted to 1.54.

As for `O=c1n(CCCN2CCN(c3cccc(Cl)c3)CC2)nc2ccccn12` [Trazodone HCl], the “z-score of subpopulation abundance” value turned out to be 0.45.

For the compound `COc1cc([C@@H]2c3cc4c(cc3[C@@H](O[C@@H]3O[C@@H]5CO[C@@H](C)O[C@H]5[C@H](O)[C@H]3O)[C@H]3COC(=O)[C@H]23)OCO4)cc(OC)c1O` [Etoposide], the “z-score of subpopulation abundance” value worked out at 0.64.

As to `COc1ccc(C2CNC(=O)C2)cc1OC1CCCC1` (stereo not given) [Rolipram], the “z-score of subpopulation abundance” value was -0.22.

Consider `Clc1ccc(COC(Cn2ccnc2)c2ccc(Cl)cc2Cl)cc1` (stereo not given) [Econazole], for which the “z-score of subpopulation abundance” value was found to be 4.19.

Take `CCCCCOc1ccc(-c2ccc(-c3ccc(C(=O)N[C@H]4C[C@@H](O)[C@@H](O)NC(=O)[C@@H]5[C@@H](O)[C@@H](C)CN5C(=O)[C@H]([C@@H](C)O)NC(=O)[C@H]([C@H](O)[C@@H](O)c5ccc(O)cc5)NC(=O)[C@@H]5C[C@@H](O)CN5C(=O)[C@H]([C@@H](C)O)NC4=O)cc3)cc2)cc1`: the “z-score of subpopulation abundance” value stood at 25.3.

As to `Cc1nc2n(c(=O)c1CCN1CCC(c3noc4cc(F)ccc34)CC1)CCCC2` [Risperidone], the “z-score of subpopulation abundance” value was found to be 1.02.

`CC[C@@H]([C@H](C)O)n1ncn(-c2ccc(N3CCN(c4ccc(OC[C@@H]5CO[C@@](Cn6cncn6)(c6ccc(F)cc6F)C5)cc4)CC3)cc2)c1=O` [Posaconazole]: the “z-score of subpopulation abundance” value is 11.8.

As to `CCCNC(C)C(=O)Nc1ccccc1C` (stereo not given) [Prilocaine], the “z-score of subpopulation abundance” value is -0.22.

`C[C@@H](O)[C@H]1C(=O)N2C(C(=O)O)=C(S[C@@H]3CN[C@H](C(=O)Nc4cccc(C(=O)O)c4)C3)[C@H](C)[C@H]12` [Ertapenem sodium]: the “z-score of subpopulation abundance” value turned out to be 0.

With `Cc1onc(-c2ccccc2)c1-c1ccc(S(N)(=O)=O)cc1` [Valdecoxib], the “z-score of subpopulation abundance” value was -0.83.

On to `CCOC(=O)C1=C(C)NC(C)=C(C(=O)OC)C1c1cccc(Cl)c1Cl` (stereo not given) [Felodipine], for which the “z-score of subpopulation abundance” value is -5.68.

In the case of `COc1cc(C(C)=O)ccc1OCCCN1CCC(c2noc3cc(F)ccc23)CC1` [Iloperidone], the “z-score of subpopulation abundance” value was -0.98.

Turning to `CN(CCN1CCC(OC(=O)Nc2ccccc2-c2ccccc2)CC1)C(=O)c1ccc(CN2CCC(C(N)=O)CC2)cc1` [Revefenacin], the “z-score of subpopulation abundance” value is 0.24.

For the compound `CCC1(C)CC(=O)NC1=O` (stereo not given) [Ethosuximide], the “z-score of subpopulation abundance” value is -0.44.

As for `Oc1c(Cl)cc(Cl)c2cccnc12` [Chloroxine], the “z-score of subpopulation abundance” value is 19.8.

`NC(=O)C(c1ccccc1)(c1ccccc1)[C@@H]1CCN(CCc2ccc3c(c2)CCO3)C1` [Darifenacin HBr]: the “z-score of subpopulation abundance” value was 0.05.

`CCC1=C(C)CN(C(=O)NCCc2ccc(S(=O)(=O)NC(=O)N[C@H]3CC[C@H](C)CC3)cc2)C1=O` [Glimepiride]: the “z-score of subpopulation abundance” value amounted to 0.42.

Consider `CO[C@@]1(NC(=O)Cc2cccs2)C(=O)N2C(C(=O)O)=C(COC(N)=O)CS[C@@H]21` [Cefoxitin sodium], for which the “z-score of subpopulation abundance” value was -1.19.

For `COc1ccc(C(=O)NCc2ccc(OCCN(C)C)cc2)cc1OC` [Itopride hydrochloride], the “z-score of subpopulation abundance” value turned out to be 0.81.

With `CCCCN1CCCC[C@H]1C(=O)Nc1c(C)cccc1C` [Levobupivacaine HCl], the “z-score of subpopulation abundance” value is -0.73.

Regarding `NC[C@@H]1O[C@H](O[C@H]2[C@@H](O)[C@H](O[C@@H]3[C@@H](O)[C@H](N)C[C@H](N)[C@H]3O[C@H]3O[C@H](CO)[C@@H](O)[C@H](O)[C@H]3N)O[C@@H]2CO)[C@H](N)[C@@H](O)[C@@H]1O` [Paromomycin Sulfate], the “z-score of subpopulation abundance” value was 0.69.

For `Cc1cc(O)cc(C)c1Cl` [Chloroxylenol], the “z-score of subpopulation abundance” value was 0.68.

Consider `Oc1c(I)cc(Cl)c2cccnc12` [Clioquinol], for which the “z-score of subpopulation abundance” value is 16.6.

With `Nc1c(CC(=O)O)cccc1C(=O)c1ccccc1` [Amfenac Sodium Monohydrate], the “z-score of subpopulation abundance” value was found to be 0.74.

For the compound `O=C(O)c1cn(C2CC2)c2cc(N3CCNCC3)c(F)cc2c1=O` [Ciprofloxacin hydrochloride hydrate], the “z-score of subpopulation abundance” value is 0.96.

As for `CC1(C)CC[C@]2(C(=O)O)CC[C@]3(C)C(=CC[C@@H]4[C@@]5(C)CC[C@H](O)C(C)(C)[C@@H]5CC[C@]43C)[C@@H]2C1` [Oleanolic Acid], the “z-score of subpopulation abundance” value was 0.93.

Consider `CCC(=O)c1c(O)cc(O)cc1O` [Flopropione], for which the “z-score of subpopulation abundance” value is -0.23.

On to `Cc1ccc(Sc2ccccc2N2CCNCC2)c(C)c1` [Vortioxetine], for which the “z-score of subpopulation abundance” value stood at 0.6.

With `CC(=O)OCC1=C(C(=O)O)N2C(=O)C(NC(=O)CSC(=NC(C)C)NC(C)C)C2SC1` (stereo not given) [Cefathiamidine], the “z-score of subpopulation abundance” value worked out at 0.21.

As for `Nc1ccc(/N=N/c2ccccc2)c(N)n1` [Phenazopyridine HCl], the “z-score of subpopulation abundance” value is -1.7.

In the case of `Fc1ccc(C(c2ccc(F)cc2)N2CCN(C/C=C/c3ccccc3)CC2)cc1` [Flunarizine 2HCl], the “z-score of subpopulation abundance” value was 0.51.

In the case of `CNCCCN1c2ccccc2CCc2ccccc21` [Desipramine Hydrochloride], the “z-score of subpopulation abundance” value was 0.16.

As for `C[N+]1(C)CCC(OC(=O)C(O)(c2ccccc2)C2CCCC2)C1` (stereo not given) [Glycopyrrolate], the “z-score of subpopulation abundance” value turned out to be 0.23.

Take `CCN(CC)C(=O)C1(c2ccccc2)CC1CN` (stereo not given) [Milnacipran HCl]: the “z-score of subpopulation abundance” value was -0.13.

Take `NS(=O)(=O)Cc1noc2ccccc12` [Zonisamide]: the “z-score of subpopulation abundance” value was 0.45.

Regarding `Cc1c(-c2ccc(O)cc2)n(Cc2ccc(OCCN3CCCCCC3)cc2)c2ccc(O)cc12` [Bazedoxifene HCl], the “z-score of subpopulation abundance” value was -0.15.

On to `CO/N=C(\C(=O)N[C@@H]1C(=O)N2C(C(=O)O)=C(COC(N)=O)CS[C@H]12)c1ccco1` [Cefuroxime sodium], for which the “z-score of subpopulation abundance” value was -0.92.

On to `CN1CCN(CC(=O)N2c3ccccc3C(=O)Nc3cccnc32)CC1` [Pirenzepine dihydrochloride], for which the “z-score of subpopulation abundance” value is -0.75.

Regarding `CCCCCCCCCC(=O)NC1C(Oc2c3cc4cc2Oc2ccc(cc2Cl)C(OC2OC(CO)C(O)C(O)C2NC(C)=O)C2NC(=O)C(NC(=O)C4NC(=O)C4NC(=O)C(Cc5ccc(c(Cl)c5)O3)NC(=O)C(N)c3ccc(O)c(c3)Oc3cc(O)cc4c3)c3ccc(O)c(c3)-c3c(OC4OC(CO)C(O)C(O)C4O)cc(O)cc3C(C(=O)O)NC2=O)OC(CO)C(O)C1O` (stereo not given) [Teicoplanin], the “z-score of subpopulation abundance” value was determined as 1.19.
